# ALOX12 inh: blocks human arachidonate 12S-lipoxygenase | 580,000 tested, 1.1% active | purified 12hLO, xylenol orange hydroperoxide absorbance | AID 1671190 | Potency, µM (series often up to 108 µM), hits mostly inhibitors | P18054
#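 Purified human 12hLO at 150 nM in 25 mM Hepes, 0.01% Triton X-100, pH 7.0, preincubated 15 min at room temperature with compound. Reaction started with 40 uM arachidonic acid, 30 min at room temperature. Hydroperoxide measured by Fe-xylenol orange, 573/405 nm absorbance ratio.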
# TDP1 cell noCPT: qHTS for Inhibitors of human tyrosyl-DNA phosphodiesterase 1 (TDP1): qHTS in cells in absence of CPT; AID 686978, 2013; Potency, µM (titrated, usually from 46.2 µM), usual class: inhibitors; DT40 Tdp1-/- hTDP1 cells, no CPT, ATP luminescence, 48 h; 420,000 tested, 15% active; note: nearly all actives have a fitted effect of over 55% in size
#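 Cells were dispensed at 400 per well, compounds added by pin tool, plates incubated ≥48 hr at 37 °C, then CellTiter-Glo added for 30 min at room temperature before luminescence reading. Line: DT40 Tdp1-/- complemented with hTDP1; camptothecin omitted.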
# RORgamma inh: ROR gamma (mouse) transcription inhibition | P51450 | Drosophila S2 Gal4-RORgamma UAS-luciferase reporter, 20 h | Potency, µM (highest dose often 53.6 µM), usual class: inhibitors | 310,000 tested, 5.4% active; note: nearly all actives have a fitted effect of over 60% in size
# Target sequence (P51450 whole entry, looked up, the tested form may be a part): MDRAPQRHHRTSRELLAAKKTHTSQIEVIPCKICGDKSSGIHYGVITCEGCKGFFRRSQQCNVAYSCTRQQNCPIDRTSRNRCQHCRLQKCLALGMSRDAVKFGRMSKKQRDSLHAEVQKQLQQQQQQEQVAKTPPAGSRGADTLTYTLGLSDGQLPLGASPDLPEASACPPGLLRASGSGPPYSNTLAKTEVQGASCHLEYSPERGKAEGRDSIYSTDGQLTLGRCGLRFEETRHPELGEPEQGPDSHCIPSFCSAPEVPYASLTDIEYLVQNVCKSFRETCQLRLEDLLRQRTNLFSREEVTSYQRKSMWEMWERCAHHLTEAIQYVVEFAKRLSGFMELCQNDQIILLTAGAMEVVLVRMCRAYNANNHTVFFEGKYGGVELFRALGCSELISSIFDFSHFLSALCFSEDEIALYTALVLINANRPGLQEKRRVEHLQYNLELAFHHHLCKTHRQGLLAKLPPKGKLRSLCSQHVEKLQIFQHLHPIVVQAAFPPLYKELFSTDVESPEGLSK
#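 Read-out: Photinus luciferase luminescence; inhibitors lower reporter signal. Insect Schneider cells with Gal4-ROR gamma fusion under metallothionein promoter, UAS reporter; 700 uM final copper sulfate induction, 20 hr, ambient temperature.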
# ELG1 repair inh: ELG1-dependent DNA repair inhibition; HEK293T ELG1-luciferase reporter, luminescence, 16 h; DNA damage induced by 5-fluorouridine; 330,000 tested, 2.3% active; Potency, µM (highest dose often 46.1 µM), actives largely listed as inhibitors; note: nearly all actives have a fitted effect of over 55% in size
#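 Quantitative HTS, concentration-response format. 2,000 cells/well co-treated with 5-fluorouridine and compound, 16 hr in 5% CO2 at 37 °C; ONE-Glo luminescence read after 30 min.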
# VP16 counter: Gal4-VP16 reporter inhibition counter-screen | Drosophila S2 Gal4-VP16 UAS-luciferase, luminescence, 20 h | Potency, µM (series often up to 53.6 µM), usual class: inhibitors | 310,000 tested, 3.5% active | AID 2546;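 note: Gal4-VP16 expression switched on by copper sulfate through the metallothionein promoter; nearly all actives have a fitted effect of over 50% in size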
# DT40 TDP1 CPT: DT40-hTDP1 cell growth loss with CPT | chicken DT40 Tdp1-/-;hTDP1 cells + 20 nM CPT, ATP luminescence, 48 h | Potency, µM (titrated, usually from 46.2 µM), most hits filed as inhibitors | 420,000 tested, 12% active | AID 686979; note: nearly all actives have a fitted effect of over 55% in size
#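 Chicken DT40 Tdp1-/- cells complemented with human TDP1, 400 cells/well, exposed to compounds plus 20 nM camptothecin for at least 48 h at 37 C; viability read as ATP content by CellTiter-Glo luminescence.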
# A number is an active result; i = inactive; ? = inconclusive; nt = no result given; [ ] = remark or other dose. A selection: hits, their analogues and other compounds. The true share with any hit is near 15%. Calls come from the whole dose curve; as a rule, active = well fitted curve in the direction sought with a large enough effect; inconclusive = small, poorly fitted or top-dose-only effect, or another doubt; inactive = no such curve, though single readings can be large; an effect the other way counts as inactive or inconclusive.
SMILES,ALOX12 inh,TDP1 cell noCPT,RORgamma inh,ELG1 repair inh,VP16 counter,DT40 TDP1 CPT
Cc1c(C(=O)N2CCCC2)sc2ncnc(NCCc3ccccn3)c12,i,i,nt,nt,nt,i
CN1CCC(C(=O)NCc2c[nH]c3ncccc23)CC1,i,nt,nt,nt,nt,nt
CCc1nn2c(=O)cc(CSc3n[nH]c(-c4cccc(C)c4)n3)nc2s1,i,nt,nt,nt,nt,nt
CCOc1ccc(CCNC(=O)C2CCN(C(=O)c3cc4sccc4n3CC)CC2)cc1OCC,i,18µM,nt,nt,nt,16µM
CCn1nc(C(=O)N2CCN(S(=O)(=O)c3ccc(C(C)(C)C)cc3)CC2)c2ccccc2c1=O,i,nt,nt,nt,nt,nt
CCC(C)NC(=O)NCC12CC3CC(CC(C3)C1)C2 (configuration not stated),i,nt,nt,nt,nt,nt
Cc1ccc2nc(CO[C@H]3CN(c4ccc(C#N)cn4)C[C@H]3F)[nH]c2c1,14µM,nt,nt,nt,nt,nt
CC(C)(C)c1nc2cc(Cl)c([N+](=O)[O-])cc2o1,i,23µM,i,i,i,?
O=C(CSc1nc2c([nH]c3ccccc32)c(=O)n1-c1cccc(C(F)(F)F)c1)N1CCc2ccccc21,i,8.2µM,nt,nt,nt,7.31µM
CC(C)CC(=O)NCC(=O)N1CCCCCCNC(=O)CC1c1ccccc1 (configuration not stated),i,nt,nt,nt,nt,nt
Cc1cccc(NC(=O)c2ccc([N+](=O)[O-])s2)n1,i,5.8µM,i,?,?,8.2µM
COc1cc(OC)c(C(=O)O/N=C(\N)c2cccc(C)c2)cc1OC,i,?,i,i,i,21µM
Cc1ccc(S(=O)(=O)N2CCN(c3ncccn3)CC2)cc1C,i,?,nt,nt,nt,5.8µM
CC(C(=O)N1CCCCC1)n1ncn2cccc2c1=O (configuration not stated),i,i,i,i,i,i
O=C(Nc1cccc(-c2ccc(N3CCOCC3)nn2)c1)c1ccc(Cl)cc1,i,i,nt,?,nt,?
CC(=O)N1CCN(c2ccc(S(=O)(=O)NCCN(C(C)C)C(C)C)cc2[N+](=O)[O-])CC1,i,?,i,i,i,i
Cc1cc(C)c2c(NC(=S)NC(=O)c3ccccc3)nn(C)c2n1,i,i,1.4µM,i,5µM,i
Cc1c(Cl)cccc1NC(=S)NN,i,?,3.5µM,i,10µM,?
Cc1ccc(NC(=S)NCCc2ccccc2)nc1,?,5.8µM,0.5µM,?,5µM,?
COc1ccc(-c2nc3c(C)cc(Br)cn3c2CC2CCCCC2)cc1OC,7.08µM,?,nt,nt,nt,?
O=C(NN=Cc1ccc2c(c1)CCN2)c1cccs1,i,15µM,nt,nt,nt,?
NS(=O)(=O)c1ccc2c(c1)C(=NO)c1cc(S(N)(=O)=O)ccc1-2,i,i,i[1.91 µM],i,i,i
N#Cc1ccc(/C=N/Nc2nc(Nc3ccccc3)nc(N3CCCCC3)n2)cc1,i,nt,nt,nt,nt,nt
Cc1cc(=O)oc2cc(NC(=O)Cc3ccccc3Cl)ccc12,i,nt,nt,nt,nt,nt
O=C(O)CSc1ccc2nnc(-c3cccnc3)n2n1,i,i,i,i,i,?
SMILES,ALOX12 inh,TDP1 cell noCPT,RORgamma inh,ELG1 repair inh,VP16 counter,DT40 TDP1 CPT
CCCCNC(=S)N/N=C/c1cccc(OCC)c1O,i,2.1µM,4.5µM,?,13µM,1.2µM
Cc1ccccc1S(=O)Cc1ccc(C(=O)NCc2ccccc2Cl)o1 (configuration not stated),i,?,nt,nt,nt,21µM
CCN1CCN(c2ccc(NC(=O)c3ccc(F)cc3)cc2Cl)CC1,i,i,i,?,i[10 µM],i
C#CC(CC)(CC)NC(=O)Cc1cc(OC)c(OC)c(OC)c1,i,nt,nt,nt,nt,nt
Cc1ccc(Sc2nc(C)c([N+](=O)[O-])c(C)c2C#N)cc1,i,?,i,i,i,?
Cc1ccc(CNC(=O)CC2=C3CCCCC3NC2=O)cc1 (configuration not stated),i,nt,nt,nt,nt,nt
CC(C)CCn1c(N2CCCC2)nc2c1c(=O)n(C)c(=O)n2C,i,21µM,i,i,i,?
Cc1cnn(C2(C(=O)O)CCN(C(=O)c3cc(C)nc(C)n3)CC2)c1,i,nt,nt,nt,nt,nt
CCc1ccc(NC(=O)CC2C(=O)N(c3cccc(OC)c3)C(=O)N2Cc2ccco2)cc1 (configuration not stated),i,?,nt,nt,nt,?
COc1ccccc1Cc1c(-c2ccc(C#N)cc2)nc2ccc(Br)cn12,25.1µM,16.4µM,nt,nt,nt,20.6µM
N#Cc1ccc(CN2CCN(C(=O)CCNS(=O)(=O)c3ccc(F)c(Cl)c3)CC2)cc1,i,18µM,nt,i,nt,?
O=C(Oc1cccc2cccnc12)c1ccc(Br)o1,i,i,11µM,i,?,i
COc1ccc(OC)c(S(=O)(=O)Nc2ccc3oc(C)c(C(C)=O)c3c2)c1,i,15µM,i,i,?,16µM
O=C1CCCN2N=C(SCC(=O)Nc3cccc(C(F)(F)F)c3)SC2=N1,i,5.2µM,i,i,?,4.6µM
Cc1ccc(C2=NC3(CCN(C(=O)COc4ccccc4)CC3)ON2)cc1,i,nt,nt,nt,nt,nt
CN1CCC(N[C@@H]2CO[C@H](CNC(=O)CC(C)(C)C)[C@H]2O)CC1,i,nt,nt,nt,nt,nt
CCOc1cc(/C=N/Nc2nc(=O)[nH]nc2C)ccc1O,i,i,8.91µM,i,i,i
COC(=O)c1cc(C(=O)Nc2nnc(CC(C)C)s2)cc([N+](=O)[O-])c1,i,i,13µM,i,22µM,i
COc1ccc(NC(=S)NNc2ccc([N+](=O)[O-])cc2S(=O)(=O)Nc2ccc(C)cc2C)cc1,22.4µM,?,?,?,i,i
Cc1nnc(N2CCC(C(=O)NC3CCCCC3)CC2)c2nn(-c3ccccc3)c(C)c12,i,i,nt,nt,nt,i
COCCn1cnc2c1c(=O)n(CC(=O)Nc1ccc(F)c(F)c1)c(=O)n2CC(C)C,i,nt,nt,nt,nt,nt

# Source: PubChem
